Here are results for 59 compounds from PubChem BioAssay AID463173 (ICCB-Longwood Screening Facility, Harvard Medical School, 2010).

About 4,300 (8.3%) of roughly 52,000 compounds were called active. This is one part of a sample in which actives are shown more often than they occur. Cut-off read from the data, not from the text of the source: active = survival mostly below about 52% (no sharp cut-off); inactive = mostly above about 56%.

The test system of this test is DeltatarO mutant. Description: growth inhibition of S. aureus wild type versus tarO mutant, primary screen, teichoic acid synthesis inhibitors, RN4220, OD600 (AID 463173). The following applies: OD600, 18 h, stronger effect = lower value, screened at 18.75 µg/mL (by protocol).
Turning to `CC(C)Oc1ccc(CNC(=O)c2ccccc2NC(=O)c2nsc3ccccc23)cc1`, the survival is 122% (inactive).
With `CCN1CCN(c2cc(C)c3cc(NC(=O)c4cc(Br)ccc4Cl)ccc3n2)CC1`, the survival was 32% (active).
On to `CCOC(=O)c1cnc2cc(C(F)(F)F)ccc2c1Nc1cc(C)ccc1OC`, for which the survival was 71% (inactive).
Regarding `Cc1ccc2onc(CC(=O)N3CCN(c4cccc(C)c4C)CC3)c2c1`, the survival was 39% (active).
Regarding `CCN(CC)C(=O)Cn1cc(C(=O)C(C)C)c2ccccc21`, the survival is 87% (inactive).
As for `COc1ccc(CNC(=O)C2CCN(S(=O)(=O)c3ccc4nc5c(c(C(=O)O)c4c3)CCCC5)CC2)cc1`, the figure is 99% (inactive).
Under `COc1ccc(NC(=O)CCSc2nc(-c3ccco3)cc(C(F)(F)F)n2)cc1` stands 57% (inactive).
As for `Cc1oc2ncn(CC(C)C)c(=O)c2c1C(=O)Nc1cccc(C(F)(F)F)c1`, the figure is -1% (active); as for `N#Cc1ccc(S(=O)(=O)N2CCNCC2)cc1`, 98% (inactive).
For the compound `Cc1c(NC(=O)c2ccc(Cl)cc2)cc(C(C)C)c(O)c1S(=O)(=O)c1ccc(Cl)cc1`, the survival was 75% (inactive).
For the compound `COc1ccc(C)cc1NC(=O)N1CCCn2nc(C)cc21`, the survival is 73% (inactive).
Turning to `COc1ccc2c(c1)N(C)/C(=C1/SC(=O)N(c3ccccc3)C1=O)S2`, the survival is 94% (inactive).
Consider `COc1ccc(OC)c(/C=C/C(=O)Nc2ccc(C(=O)OCCC(C)C)cc2)c1`, for which the survival is 33% (active).
Under `COCCN1C(=O)c2oc3ccc(C)cc3c(=O)c2C12C(=O)N(C)c1ccccc12` (centres undefined) stands 45% (active); under `COc1ccc(-c2onc(C)c2C)cc1S(=O)(=O)NCc1ccc(C)o1`, 89% (inactive).
Under `O=C(c1ccc(Cl)cc1)N1CCCCC1CCN1CCOCC1` (centres undefined) stands 104% (inactive); under `Cc1ccc(N2CCN(C(=O)c3ccc4c(Cl)c5c(nc4c3)CCCC5)CC2)c(C)c1`, 88% (inactive); under `CCC(Sc1nc2c(sc3ccccc32)c(=O)n1CCc1ccccc1)C(=O)N(CC)CC` (centres undefined), 54% (inactive).
For `Nc1nn(-c2ccccc2)nc1C(=O)OCc1c(F)cccc1Cl`, the survival was 28% (active).
Under `Cc1ccc(CSc2nnc3[nH]c(=O)cc(C)n23)cc1` stands 71% (inactive); under `CCN(C(=O)c1cc2c(s1)-c1c(C)cccc1OC2)c1cc(C)ccc1C`, -1% (active).
As to `C=C(C)CSc1nc2sc3c(c2c(=O)n1CCCC)CCCC3`, the survival is -3% (active).
Take `CCOC(=O)c1c(C)oc2ncnc(Nc3ccc(OCC)cc3)c12`: the survival is 89% (inactive).
`Cc1nc2c(-c3ccccc3)c(C)nn2c(C)c1CCC(=O)NCc1cccc(Cl)c1`: the survival is 109% (inactive).
As to `CCc1ccccc1NC(=O)C(C)n1nc(-c2ccc(C)c(C)c2)ccc1=O` (centres undefined), the survival was 54% (inactive).
As to `CCOc1ccc(-c2nc(CSCC(=O)NCc3ccc(Cl)cc3)c(C)o2)cc1`, the survival is 95% (inactive).
Under `Cc1ccc(C(=O)N2CCC(C(=O)O)CC2)cc1` stands 90% (inactive); under `CC1(C)N([O-])C2=C(CCCC2)[N+]1=O`, 83% (inactive).
As for `COc1ccc(CC(=O)Nc2nc3c(s2)CC(C)CC3)cc1` (centres undefined), the figure is 75% (inactive).
As for `O=C(O)Cn1ccc(=O)[nH]c1=O`, the figure is 96% (inactive).
Consider `O=C(Nc1ccc(Cl)c(-c2nc3ccccc3o2)c1)c1cccc2c(Cl)cccc12`, for which the survival is 84% (inactive).
Under `CCC(=O)Nc1nnc(S(=O)(=O)N2c3ccccc3CC2C)s1` (centres undefined) stands 92% (inactive); under `COc1ccc(C)cc1NC(=O)NCc1ccc2c(c1)CCN2C(=O)c1ccccc1`, 105% (inactive).
Regarding `Cc1cccc(OCC(=O)Nc2ccc(Cl)c(-c3nc4ccccc4[nH]3)c2)c1`, the survival is 38% (active).
As to `COc1ccc(NC(=O)c2c(NC(=O)COc3ccc(Cl)cc3)sc3c2CCCCC3)cc1`, the survival was 135% (inactive).
As for `COc1ccc(CNC(=O)CCc2nnc3n(C)c(=O)c4sccc4n23)cc1`, the figure is 180% (inactive).
Turning to `Cc1nc(-n2nc(C)c(CCC(C)C)c2C)sc1C(=O)Nc1cccc(Cl)c1C`, the survival is 56% (active).
Under `CCN(c1ncnc2c1cnn2-c1cc(Cl)ccc1C)C1CCCCC1` stands 73% (inactive); under `Cc1ccc(CNC(=O)CSc2n[nH]c(-c3ccc(F)cc3)n2)cc1`, 122% (inactive); under `O=C(Nc1ccc(F)cc1F)c1cc(S(=O)(=O)N2CCCCC2)c[nH]1`, 83% (inactive).
Turning to `CCc1ccc(NC(=O)Cn2c(=O)ccc3cc(S(=O)(=O)N4CCCC4)ccc32)cc1`, the survival is 144% (inactive).
Turning to `Cc1ccc(CNC(=O)c2sc3nc(-c4ccccc4)cn3c2C)cc1`, the survival is 123% (inactive).
Regarding `O=C(CSc1nc2c(oc3ccccc32)c(=O)n1Cc1ccco1)Nc1cccc(Cl)c1`, the survival is 62% (inactive).
`O=C(C1COc2cc(S(=O)(=O)Nc3ccc(Cl)cc3)ccc2O1)N1CCCC1` (centres undefined): the survival is 71% (inactive).
Under `Cc1ccccc1NC(=O)C(C)Sc1nnc(-c2ccccc2O)o1` (centres undefined) stands 69% (inactive); under `Cc1cccc2c1-c1sc(C(=O)N(C)c3cccc(Cl)c3)cc1CO2`, 0% (active).
Under `CCc1ccccc1NC(=O)C1CCN(C2=NS(=O)(=O)C(c3ccc(C)c(C)c3)=C2C)CC1` stands 80% (inactive); under `CC(C)c1ccc(NS(=O)(=O)c2ccc3nc(-c4ccccc4)[nH]c3c2)cc1`, 67% (inactive); under `CCOCCCNC(=O)C(c1ccc(OC)cc1)N(Cc1ccc2c(c1)OCO2)C(=O)c1ccc(NC(C)=O)cc1` (centres undefined), 50% (inactive).
Turning to `Cc1ccc(NC(=O)CN2C(=O)COc3ccc(S(=O)(=O)N4CCOCC4)cc32)cc1N(C)C`, the survival is 99% (inactive).
In the case of `O=C(NCc1ccccc1Cl)C(=O)NCC(c1ccco1)S(=O)(=O)c1cccs1` (centres undefined), the survival was 55% (inactive).
In the case of `COC(=O)c1ccccc1NS(=O)(=O)c1cc2c(cc1C)N(C)CCO2`, the survival is 87% (inactive).
For `Cc1ccc(-n2nc(-c3ccccc3)c3cnc4cc5c(cc4c32)OCO5)cc1C`, the survival is 127% (inactive).
As for `COc1cccc(CNC(=O)c2cc3c(-c4ccccc4F)nn(C)c3s2)c1`, the figure is 59% (inactive); as for `CCN1CCc2nc3sc(C(=O)Nc4ccccc4OC(F)(F)F)c(N)c3cc2C1`, 44% (active).
With `COC(=O)c1c(-c2ccc(Cl)cc2)noc1N1CCN(c2ccc(C(C)=O)cc2)CC1`, the survival is 81% (inactive).
Under `Cc1nc(-c2ccccc2)sc1-c1ccc(SCC(=O)NCc2ccc(Cl)cc2)nn1` stands 52% (inactive).
`COc1ccc2oc(=O)c(C(=O)NCc3cccnc3)cc2c1`: the survival was 83% (inactive).
Under `O=C(Cn1cnc2onc(-c3ccc(F)cc3)c2c1=O)N1CCN(c2ccccc2F)CC1` stands 76% (inactive).
